From PubChem BioAssay (NCATS) come the findings set out here.

Records with an inconclusive call do not appear. A number with no mark means an inactive call. The source made the active and inactive calls. The call rests on the fitted dose curve; in most records, active means well fitted inhibition curve with a large enough effect; inconclusive means small, poorly fitted or top-dose-only effect; inactive means flat fitted curve, though single readings scatter.
Further: nearly all actives have a fitted effect of over 60% in size.

The subject of one assay is NIH3T3. Nature of the assay: Cytotoxic Profiling of Annotated Libraries Using Quantitative High-Throughput Screening (AID 1296008). Further: potency means the concentration at half of the fitted maximal effect. On max response: on the % scale 0 is the no-effect control and ±100 the full control effect. The note with it: Five cell lines viability, CellTiter-Glo ATP luminescence, 48-72 h; max response: hits give low values. In outline:
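Compounds were pin-transferred onto cells and incubated 48 or 72 hr at 37 degree Celsius, 95% humidity. CellTiter-Glo was added, plates sat 10 min at room temperature, then ATP-coupled luminescence was imaged as the viability read-out.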
For orientation: In ATP-based viability assays light output follows the ATP content of the culture.
In the case of `Clc1cccc(COc2cncc(N3CCNCC3)n2)c1`, the max response is -5.94%.

`COc1ccccc1OCCNCC(O)CCOc1cccc2[nH]c3ccccc3c12` (stereo unspecified): the max response was -5.46%.

For the compound `O=C(Nc1ccc(Cl)cc1)Nc1cccc(-c2cccc(N3CCCC3)n2)c1`, the max response was 1.43%.

`CC1(NC(=O)c2ccc(C#Cc3cccc(F)c3)cn2)COC1`: the max response is -3.45%.

As to `CCN(CC)CCCS(=O)(=O)N[C@H](CCc1ccccc1)c1nc(Cc2ccc(Br)cc2)no1`, the max response is -16.9%.

Regarding `COc1ccccc1C(=O)Nc1cc2c(cc1N1CCCC1)n(C)c(=O)n2C`, the max response is -10.9%.

Take `Fc1ccc(N2CCCCC2)c(NC(=S)c2ccncc2)c1`: the max response was -6.72%.

For `O[C@@](Cc1ncc(CC2(C(F)(F)F)CC2)[nH]1)(c1ccc(-n2cccn2)cc1)C(F)(F)F`, the max response is -24.1%.

Consider `Clc1ccc(Cn2c(Cc3ccccc3)nc3ccccc32)cc1`, for which the max response was -0.247%.

With `CCOc1cn(-c2ccc(F)cc2C)nc1C(=O)Nc1ccc(Oc2ccnc3cc(OC)c(OC)cc23)c(F)c1`, the Potency is 5.8 µM (active).

Take `CCNC1(C(N)=O)CCN(c2ncnc3c2nc(-c2ccccc2Cl)n3-c2ccc(Cl)cc2)CC1`: the max response is -1.7%.

On to `COc1cc(C(=O)O)ccc1NC(=O)C1NC(CC(C)(C)C)C(C#N)(c2ccc(Cl)cc2F)C1c1cccc(Cl)c1F` (stereo unspecified), for which the max response is -5.77%.

Regarding `CNc1nc(NCc2ccc(NS(C)(=O)=O)cc2Cl)cc(-c2ccccn2)n1`, the max response was -15.9%.

For the compound `N#Cc1ccc(N2N=C3c4ccc(C(=O)O)cc4CC[C@@H]3[C@@H]2C2CCCC2)cc1Cl`, the max response is -3.29%.

`CC(C)(O)c1ccn2c(-c3ccc(F)c(-c4ccc(F)cc4C#N)c3)cnc2c1F`: the max response was -2.51%.

Consider `O=S(=O)(c1ccccc1)N(CC(F)(F)F)c1ccc(C(O)(C(F)(F)F)C(F)(F)F)cc1`, for which the max response was 0.0289%.

In the case of `Cc1cc(C)cc(-c2cnc3cc(Cl)c(-c4cccc(O)c4)cc3c2OCCCN)c1`, the max response was -0.922%.

As to `CC(C)=C[C@@H]1[C@H](CO[C@@H]2O[C@H](CO)[C@@H](O)[C@H](O)[C@H]2O)C1(C)C`, the max response is 4.21%.

With `CNc1cccc(CCOc2ccc3c(c2)CN(CC(F)(F)F)C(=O)[C@H](CC(=O)O)C3)n1`, the Potency was 0.116 µM (active).

Turning to `O=C(COc1ccc2ccccc2c1Br)Nc1cccnc1`, the max response was -5.04%.

On to `CC1(CO)CC2C(O)C3=C(CC(C)(O)C2C1)C(=O)OC3` (stereo unspecified), for which the max response is 1.99%.

Regarding `COc1ccc(S(=O)(=O)N2CCC[C@H]2C(=O)Nc2cc(C)cc(C)c2)cc1`, the max response is 0.512%.

For `O=C(CNC(=O)c1cccc(C(F)(F)F)c1)N[C@@H]1CCN(Cc2ccc(Cl)cc2)C1`, the max response was -1.44%.

For the compound `O=C(NCc1nc2ccccc2c(=O)n1-c1ccc(F)cc1)Nc1ccc(Cl)c(C(F)(F)F)c1`, the max response was -1.1%.

On to `CCCN1CCC=C(c2cc(-c3ccc(C)cc3)no2)C1`, for which the compound was called inactive.

Turning to `C[C@]12CC[C@@H]3c4ccc(O)c(O)c4CC[C@H]3[C@@H]1CCC2=O`, the max response is -17.9%.

In the case of `COc1cc2c(cc1-c1c(C)noc1C)ncc1[nH]c(=O)n(C(C)c3ccccn3)c12` (stereo unspecified), the Potency was 7.31 µM (active).

On to `C/C=C/C=C/C=C/C(=O)O[C@@H]1C=C2COC(=O)[C@]2(O)[C@@]2(C)CCCC(C)(C)[C@H]12`, for which the max response was -4.92%.

In the next assay the test system is HACAT. Nature of the assay: qHTS assay to identify novel small-molecules to repurpose for Merkel cell carcinoma treatment (AID 1296009). The note with it: MCC and control cell lines, CellTiter-Glo viability, 72 h; at 44.8 µM (top of the series) unless noted. Put shortly:
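Cells exposed to NPC (8-point) and MIPE (11-point) compound dilutions for 72 hr at 37 degree celsius; viability read by CellTiter-Glo luminescence, normalized to no-cell and DMSO in-plate controls.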
(In general: Quantitative high-throughput screening tests each substance at several concentrations.)
Take `COc1ccccc1OCCNCC(O)CCOc1cccc2[nH]c3ccccc3c12` (stereo unspecified): the call was inactive.

Regarding `O=C(Nc1ccc(Cl)cc1)Nc1cccc(-c2cccc(N3CCCC3)n2)c1`, the result was inactive.

As for `CCN(CC)CCCS(=O)(=O)N[C@H](CCc1ccccc1)c1nc(Cc2ccc(Br)cc2)no1`, the compound was called inactive.

Turning to `O[C@@](Cc1ncc(CC2(C(F)(F)F)CC2)[nH]1)(c1ccc(-n2cccn2)cc1)C(F)(F)F`, the outcome was inactive.

`Clc1ccc(Cn2c(Cc3ccccc3)nc3ccccc32)cc1`: the call was inactive.

With `CCNC1(C(N)=O)CCN(c2ncnc3c2nc(-c2ccccc2Cl)n3-c2ccc(Cl)cc2)CC1`, the call was inactive.

As to `COc1cc(C(=O)O)ccc1NC(=O)C1NC(CC(C)(C)C)C(C#N)(c2ccc(Cl)cc2F)C1c1cccc(Cl)c1F` (stereo unspecified), the call was inactive.

Consider `CNc1nc(NCc2ccc(NS(C)(=O)=O)cc2Cl)cc(-c2ccccn2)n1`, for which the result was inactive.

Turning to `N#Cc1ccc(N2N=C3c4ccc(C(=O)O)cc4CC[C@@H]3[C@@H]2C2CCCC2)cc1Cl`, the outcome was inactive.

Turning to `CC(C)(O)c1ccn2c(-c3ccc(F)c(-c4ccc(F)cc4C#N)c3)cnc2c1F`, the compound was classed as inactive.

As to `O=S(=O)(c1ccccc1)N(CC(F)(F)F)c1ccc(C(O)(C(F)(F)F)C(F)(F)F)cc1`, the result was inactive.

As to `Cc1cc(C)cc(-c2cnc3cc(Cl)c(-c4cccc(O)c4)cc3c2OCCCN)c1`, the compound was classed as inactive.

Turning to `CC(C)=C[C@@H]1[C@H](CO[C@@H]2O[C@H](CO)[C@@H](O)[C@H](O)[C@H]2O)C1(C)C`, the outcome was inactive.

For `O=C(COc1ccc2ccccc2c1Br)Nc1cccnc1`, the result was inactive.

As for `O=C(NCc1nc2ccccc2c(=O)n1-c1ccc(F)cc1)Nc1ccc(Cl)c(C(F)(F)F)c1`, the result was inactive.

For `CCCN1CCC=C(c2cc(-c3ccc(C)cc3)no2)C1`, the call was inactive.

Take `C[C@]12CC[C@@H]3c4ccc(O)c(O)c4CC[C@H]3[C@@H]1CCC2=O`: the call was inactive.

On to `COc1cc2c(cc1-c1c(C)noc1C)ncc1[nH]c(=O)n(C(C)c3ccccn3)c12` (stereo unspecified), for which the call was inactive.
